Results on 8 compounds are retold here after PubChem BioAssay.

Test [1] concerns Wnt5a (protein binding on small-molecule microarray). Kind of test: Wnt5a binders on small-molecule microarray, primary screen, biophysical, 635/667 nm fluorescence (AID 1142).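 Note: fluorescence read at 667 nm with signal to noise per printed feature.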 The conditions noted are these: 635 nm fluorescence, higher = more signal.
Test [2] is described as follows: cell viability in Huh7 cells, primary screen, cytotoxicity control for HCV replication inhibitor project, CellTiter-Glo luminescence, basal, 48 h (AID 1143).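 Note: Huh7 hepatoma cells carrying a hepatitis C replication reporter with no stimulus; test concentration not given here.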 The conditions noted are these: Huh7 HCV replicon, higher = more signal, called active from +8 up or from −8 down.
Test [3] in a line: P. aeruginosa biofilm formation inhibitors, primary screen, PAO1 strain, BacTiter-Glo luminescence, LB-PBS (AID 1144). The conditions noted are these: 12 h, higher = more signal.
A short description of test [4]: CREB reporter modulators without forskolin, primary screen, cell-based, PC12, CRE-LacZ reporter, unstimulated (AID 1145). The conditions noted are these: no forskolin, luminescence, 4.5 h, higher = more signal, called active from +8 up or from −8 down.
Test [5] in a line: CREB reporter modulators under forskolin, primary screen, cell-based, PC12, CRE-LacZ reporter, forskolin-stimulated (AID 1146).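 Note: PC12 cells with 6xCRE LacZ reporter stimulated by forskolin 10 µM; beta-galactosidase reporter signal reflecting CREB driven transcription.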 The conditions noted are these: luminescence, 4.5 h, higher = more signal, called active from +8 up or from −8 down.
The target in test [6] is Streptavidin (Streptomyces avidinii) (UniProt P22629). In words: streptavidin binders on small-molecule microarray, primary screen, artefact control for SMM compound annotation, biophysical, 635/667 nm fluorescence (AID 1147).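 Note: signal reflects streptavidin binding to arrayed compounds as a control protein.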 The conditions noted are these: streptavidin binding, higher = more signal.
A short description of test [7]: small-molecule binders of probe aInhba, primary screen, biochemical, small-molecule microarray, 635/667 nm fluorescence (AID 1148).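 Note: score merges 667nm spot fluorescence with signal-to-noise for antibody binding to printed compounds.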 The conditions noted are these: higher = more signal.
Test [8] has as its target Torsin-1A (Homo sapiens) (UniProt O14656). In words: torsin A binders from cell lysate, primary screen, small-molecule microarray, wild-type, 635/667 nm (AID 1149). The conditions noted are these: COS7 hTOR1A-WT lysate, 635 nm fluorescence, higher = more signal.
Test [9] has the same target. Kind of test: small-molecule binders of mutant TOR1A in lysate, primary screen, cell lysate, small-molecule microarray, COS7 lysate, 635/667 nm fluorescence (AID 1150).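 Note: score pools 667 nm emission and signal to noise measuring lysate protein binding.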 The conditions noted are these: COS7 hTOR1A mutant lysate, 635 nm fluorescence, higher = more signal.
Test [10] has as its system Sonic hedgehog protein (Shh). In words: small-molecule binders of Shh protein, primary screen, biochemical, small-molecule microarray, 635/667 nm fluorescence (AID 1151).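 Note: Shh protein binding to compounds spotted on small-molecule microarray slides; score combines spot fluorescence intensity with signal-to-noise across triplicate slides.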 The conditions noted are these: small-molecule microarray binding, 635 nm fluorescence; higher = more signal.
The nature of test [11]: E. coli DRC41 culture turbidity changes, primary screen, E. coli filamentation inducer project, strain DRC41, OD650, 48 h (AID 1152).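 Note: E. coli MC1000 strain DRC41 lacking acrAB efflux pump and sulA.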 The conditions noted are these: E. coli DRC41 (acrAB sulA), higher = more signal, called active from +8 up or from −8 down.
A short description of test [12]: small-molecule binders of probe aLefty1, primary screen, biochemical, small-molecule microarray, 635/667 nm fluorescence (AID 1153).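 Note: score merges spot fluorescence with signal-to-noise ratio from the scanned slide images.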 The conditions noted are these: higher = more signal.
The nature of test [13]: PSAC antagonists in infected red cells, primary screen, cell-based, P. falciparum Indochina, OD700, 1 h (AID 1154). The conditions noted are these: P. falciparum Indochina infected RBC osmotic lysis, higher = more signal, called active from +8 up or from −8 down.
Test [14] can be described thus: PSAC antagonists in infected red cells, primary screen, cell-based, P. falciparum Indochina, OD700, 2 h (AID 1155).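 Note: lysis reports solute entry through the parasite surface anion channel PSAC; channel blockers reduce lysis of infected cells.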 The conditions noted are these: P. falciparum Indochina infected erythrocytes, osmotic lysis OD700; higher = more signal, called active from +8 up or from −8 down.
Test [15] in a line: osmotic lysis modulators in infected erythrocytes, primary screen, PSAC antagonist project, cell-based, P. falciparum Indochina, OD700, 3 h (AID 1156). The conditions noted are these: higher = more signal, called active from +8 up or from −8 down.
Test [16] in a line: PSAC antagonists in infected red cells, primary screen, cell-based, P. falciparum Indochina, OD700, 18 h (AID 1157). The conditions noted are these: P. falciparum Indochina infected erythrocytes, osmotic lysis OD700, 18 h; higher = more signal, called active from +8 up or from −8 down.
The nature of test [17]: modulators of S6 phosphorylation in cells, primary screen, cell-based, A549, cytoblot, luminescence, serum-stimulated (AID 1158).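 Note: serum-stimulated A549 lung adenocarcinoma cells; signal is phosphorylated S6 detected by cytoblot immunostaining with HRP secondary.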 The conditions noted are these: A549 phospho-S6 cytoblot, 5 h, higher = more signal.
Test [18] deals with NADPH oxidase 2 (Homo sapiens) (UniProt P04839). In words: NOX2-dependent H2O2 signal modulators, primary screen, NOX inhibitor project, cell-based, HEK293-NOX2, PMA-stimulated, Amplex Red fluorescence (AID 1159). Note: test concentration not given here. The conditions noted are these: 45 min, higher = more signal, called active from +8 up or from −8 down.
Test [19] addresses NADPH oxidase 4 (Homo sapiens) (UniProt Q9NPH5). Kind of test: NOX4-dependent H2O2 signal modulators, primary screen, NOX inhibitor project, cell-based, HEK293-NOX4, tetracycline-induced, Amplex Red fluorescence (AID 1160). The conditions noted are these: 45 min, higher = more signal, called active from +8 up or from −8 down.
Test [20] addresses NADPH oxidase 5 (Homo sapiens) (UniProt Q96PH1). In words: NOX5-dependent H2O2 signal modulators, primary screen, NOX inhibitor project, cell-based, HEK293-NOX5, Amplex Red fluorescence (AID 1161). The conditions noted are these: HEK293-NOX5, ionomycin, 45 min, higher = more signal.

Activity calls are given as the source filed them. Unless noted, the rule behind the calls is not given here.

NADPH oxidase 5 (Homo sapiens), sequence (Q96PH1 whole entry, looked up): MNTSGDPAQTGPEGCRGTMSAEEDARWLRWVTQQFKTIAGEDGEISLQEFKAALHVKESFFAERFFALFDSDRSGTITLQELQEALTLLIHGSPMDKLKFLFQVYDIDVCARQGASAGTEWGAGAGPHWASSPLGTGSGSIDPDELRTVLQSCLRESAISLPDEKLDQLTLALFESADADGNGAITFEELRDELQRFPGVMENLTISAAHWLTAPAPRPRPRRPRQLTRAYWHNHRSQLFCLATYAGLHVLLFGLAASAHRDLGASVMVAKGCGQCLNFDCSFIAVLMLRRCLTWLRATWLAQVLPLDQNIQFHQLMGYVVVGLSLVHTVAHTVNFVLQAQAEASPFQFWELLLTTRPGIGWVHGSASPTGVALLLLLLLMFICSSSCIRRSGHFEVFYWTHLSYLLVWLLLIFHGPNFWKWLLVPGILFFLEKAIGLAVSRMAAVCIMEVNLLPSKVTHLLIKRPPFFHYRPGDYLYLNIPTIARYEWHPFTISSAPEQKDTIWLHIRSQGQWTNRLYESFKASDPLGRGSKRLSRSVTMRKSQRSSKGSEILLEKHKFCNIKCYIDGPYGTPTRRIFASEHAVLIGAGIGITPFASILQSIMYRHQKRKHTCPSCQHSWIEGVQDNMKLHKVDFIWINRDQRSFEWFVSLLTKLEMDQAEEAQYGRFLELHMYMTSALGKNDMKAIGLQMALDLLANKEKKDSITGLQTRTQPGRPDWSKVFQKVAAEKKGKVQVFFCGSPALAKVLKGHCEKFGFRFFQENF
Torsin-1A (Homo sapiens), sequence (O14656 whole entry, looked up): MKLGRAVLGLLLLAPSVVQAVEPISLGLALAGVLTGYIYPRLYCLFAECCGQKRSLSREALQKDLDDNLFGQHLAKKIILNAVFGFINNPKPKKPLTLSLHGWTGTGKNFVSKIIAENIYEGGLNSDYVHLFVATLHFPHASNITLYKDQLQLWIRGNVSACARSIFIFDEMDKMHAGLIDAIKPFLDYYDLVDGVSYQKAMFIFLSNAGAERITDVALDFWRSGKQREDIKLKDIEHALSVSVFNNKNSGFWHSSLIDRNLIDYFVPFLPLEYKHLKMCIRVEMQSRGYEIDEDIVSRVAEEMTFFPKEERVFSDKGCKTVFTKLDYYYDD
Streptavidin (Streptomyces avidinii), sequence (P22629 whole entry, looked up): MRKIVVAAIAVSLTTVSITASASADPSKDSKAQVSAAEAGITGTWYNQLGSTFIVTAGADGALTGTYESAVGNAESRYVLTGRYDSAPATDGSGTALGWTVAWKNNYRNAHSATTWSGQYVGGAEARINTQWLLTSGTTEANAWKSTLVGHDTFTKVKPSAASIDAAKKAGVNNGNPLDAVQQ
NADPH oxidase 4 (Homo sapiens), sequence (Q9NPH5 whole entry, looked up): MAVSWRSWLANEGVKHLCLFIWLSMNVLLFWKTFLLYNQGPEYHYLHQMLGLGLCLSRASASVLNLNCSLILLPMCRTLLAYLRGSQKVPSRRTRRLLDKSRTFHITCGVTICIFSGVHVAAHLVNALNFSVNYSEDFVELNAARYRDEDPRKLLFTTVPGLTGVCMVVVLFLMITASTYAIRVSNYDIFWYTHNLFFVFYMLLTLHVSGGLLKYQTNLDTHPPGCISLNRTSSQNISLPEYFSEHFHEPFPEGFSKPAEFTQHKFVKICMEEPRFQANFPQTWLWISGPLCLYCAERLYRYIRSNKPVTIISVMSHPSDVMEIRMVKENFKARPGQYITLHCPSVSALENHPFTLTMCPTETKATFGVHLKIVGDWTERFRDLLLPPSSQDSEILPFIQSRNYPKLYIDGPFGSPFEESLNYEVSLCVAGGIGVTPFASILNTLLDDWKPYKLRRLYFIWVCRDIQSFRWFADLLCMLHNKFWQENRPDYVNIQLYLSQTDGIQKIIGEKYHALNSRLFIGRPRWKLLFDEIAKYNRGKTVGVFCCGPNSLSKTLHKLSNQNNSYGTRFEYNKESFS
NADPH oxidase 2 (Homo sapiens), sequence (P04839 whole entry, looked up): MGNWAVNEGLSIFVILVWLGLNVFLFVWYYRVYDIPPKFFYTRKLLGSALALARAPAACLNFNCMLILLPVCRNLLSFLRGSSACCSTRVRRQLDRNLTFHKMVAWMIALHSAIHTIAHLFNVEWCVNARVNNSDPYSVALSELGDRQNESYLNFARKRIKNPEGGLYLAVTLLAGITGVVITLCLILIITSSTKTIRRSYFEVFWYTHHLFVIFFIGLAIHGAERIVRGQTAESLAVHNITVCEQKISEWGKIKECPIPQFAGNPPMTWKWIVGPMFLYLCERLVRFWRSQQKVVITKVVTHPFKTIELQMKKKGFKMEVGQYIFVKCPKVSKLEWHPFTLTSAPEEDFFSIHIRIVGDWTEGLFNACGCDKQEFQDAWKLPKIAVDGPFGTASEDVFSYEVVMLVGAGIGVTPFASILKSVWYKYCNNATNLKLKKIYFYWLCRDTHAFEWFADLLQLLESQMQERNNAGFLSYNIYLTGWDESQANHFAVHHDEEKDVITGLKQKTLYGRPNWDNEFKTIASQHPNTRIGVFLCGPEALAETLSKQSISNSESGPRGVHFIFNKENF

For the compound `CCOC(=O)C[C@H]1[C@H](OC(=O)Cc2ccc3c(c2)OCO3)[C@@H](NC(=O)CC(C)C)c2cc(OCCCO)ccc2N1C(=O)Cc1ccc(OC)cc1`, the composite z-score in [1] was -0.199; in [6] it was -0.0258; in [7], -0.0471; with Torsin-1A (Homo sapiens) [8], 0.288; in the test with Torsin-1A (Homo sapiens) [9], -0.115; in test [10], -0.113. In [12], this compound yielded a composite z-score of -0.145. Also, the z-score was -1.04 (inactive) in test [2]; 0.29 (inactive) in test [3]; 0.0918 (inactive) in [4]; -0.513 (inactive) in test [5]; 2.26 (inactive) in [11]; 6.25 (inactive) in test [13]. Further, the z-score in [14] is -0.537 (inactive); in [15], -1.07 (inactive); in test [16], -1.3 (inactive); in test [17] it was 1.72; in [18] it was 0.163 (inactive); in test [19], 0.781 (inactive). In test [20], this compound gave a z-score of 1.15.

In the case of `CC(c1ccccc1)C(O)C1C=CC2C(=O)N(c3ccccc3)C(=O)C2N1Nc1ccc([N+](=O)[O-])cc1` (stereo not given), the composite z-score in [1] is 0.523; in test [6] it was 0.656; in test [7], 0.118; in the test with Torsin-1A (Homo sapiens) [8] it was 0.971; in the test with Torsin-1A (Homo sapiens) [9], 0.29; in test [10], 0.513. Also, the composite z-score in test [12] was found to be 0.175. The z-score in test [2] was -0.664 (inactive); in test [3] it was -1.53 (inactive); in test [4], -0.48 (inactive); in test [5], 0.624 (inactive); in test [11], 0.179 (inactive); in test [13] it was 20.8 (active). Besides, the z-score in test [14] was 5.25 (inactive); in test [15] it was 0.283 (inactive); in test [16] it was 1.61 (inactive); in test [17] it was -0.438; in [18], -0.7 (inactive); in test [19], -1.18 (inactive). The compound further returned a z-score in test [20] of -1.38.

Take `COCCCNC(=O)[C@@]1(Sc2ccc(C)cc2)CC(=O)N(C2CCCCC2)[C@@H]1c1ccc(CO)cc1`: the composite z-score was 0.0421 in test [1]; -0.749 in test [6]; -0.154 in [7]; -1.51 in the test with Torsin-1A (Homo sapiens) [8]; -0.424 with Torsin-1A (Homo sapiens) [9]; -0.911 in [10]. Also, in [12], the composite z-score came out at 0.0209. Further, the z-score in test [2] was -0.0515 (inactive); in [3] it was -0.319 (inactive); in test [4], 0.118 (inactive); in test [5], 1.7 (inactive); in test [11] it was -0.204 (inactive); in [13] it was 0.309 (inactive). The z-score was 0.17 (inactive) in [14]; 0.0051 (inactive) in test [15]; 0.326 (inactive) in test [16]; 0.0394 in [17]; 0.175 (inactive) in test [18]; -0.512 (inactive) in test [19]. In test [20], the z-score was -1.3.

Take `CC1=C[C@@]2(CO)C(=O)[C@]3(CO3)[C@@H]1[C@H]1[C@]2(C)C=C(CO)C(=O)[C@]12CO2`: the composite z-score in test [1] was 0.129; in [6], 0.006; in test [7], -0.103; with Torsin-1A (Homo sapiens) [8] it was 0.145; with Torsin-1A (Homo sapiens) [9], 0.171; in test [10], 0.265. The compound also came in with a composite z-score in test [12] of -0.148. For the same compound, the z-score in [2] was -0.0354 (inactive); in test [3], -0.108 (inactive); in test [4], 0.314 (inactive); in test [5] it was 1.51 (inactive); in test [11], 0.806 (inactive); in [13], 0.0442 (inactive). Further, the z-score was 0.446 (inactive) in [14]; 0.429 (inactive) in test [15]; 0.156 (inactive) in test [16]; -0.0631 in test [17]; -0.35 (inactive) in test [18]; -1.07 (inactive) in test [19]. In addition, the z-score in test [20] was -1.14.

With `[N-]=[N+]=Nc1ccccc1C[C@]1(C(N)=O)N=C(c2ccc(OCCCO)cc2)O[C@H]1c1ccccc1N=[N+]=[N-]`, the composite z-score in test [1] was 0.611; in [6], 1.22; in test [7] it was 0.189; with Torsin-1A (Homo sapiens) [8] it was 0.747; with Torsin-1A (Homo sapiens) [9], 0.986; in test [10] it was -0.191. In test [12], the composite z-score was 0.237. In addition, the z-score is -4.95 (inactive) in [2]; -0.783 (inactive) in test [3]; 1.6 (inactive) in test [4]; -1.25 (inactive) in [5]; -0.254 (inactive) in [11]; 28.5 (active) in test [13]. For the same compound, the z-score was 23.5 (active) in test [14]; 1.87 (inactive) in test [15]; 1.16 (inactive) in [16]; 1.14 in test [17]; -4.36 (inactive) in [18]; -2.16 (inactive) in test [19]. This compound had a z-score in [20] of -2.52.

Regarding `O=C(NCCCCCNC(=O)/C(Cc1ccccc1)=N/O)OCc1ccccc1`, the composite z-score in test [1] is -0.211; in test [6], 0.153; in test [7] it was -0.245; with Torsin-1A (Homo sapiens) [8] it was 0.847; with Torsin-1A (Homo sapiens) [9] it was -0.013; in [10], -0.103. This compound displayed a composite z-score in test [12] of -0.696. In addition, the z-score in test [2] is -1.82 (inactive); in test [3], -1.37 (inactive); in [4] it was 3.77 (inactive); in [5], -1.44 (inactive); in test [11], 2 (inactive); in test [13], 11 (active). Further, the z-score was -0.43 (inactive) in test [14]; 0.003 (inactive) in [15]; -2.25 (inactive) in test [16]; 1.19 in [17]; 0.53 (inactive) in [18]; 0.0195 (inactive) in [19]. The compound further came in with a z-score in test [20] of -1.35.

Consider `COc1ccc([Si](C)(C)[C@H]2[C@H](CC(=O)N(CCO)Cc3ccccc3)O[C@@]3(C(=O)N(Cc4cccc(N5CCOC5=O)c4)c4ccccc43)[C@@H]2C)cc1`, for which the composite z-score in [1] was -0.031; in [6], 0.0212; in test [7], -0.0523; in the test with Torsin-1A (Homo sapiens) [8] it was 0.898; in the test with Torsin-1A (Homo sapiens) [9], 0.931; in test [10] it was 1.22. The composite z-score in test [12] came to 0.114. In addition, the z-score was -4.86 (inactive) in [2]; -0.388 (inactive) in test [3]; 1.27 (inactive) in test [4]; -0.863 (inactive) in [5]; 0.359 (inactive) in test [11]; 12.9 (active) in [13]. Moreover, the z-score was 2.72 (inactive) in [14]; 1.68 (inactive) in test [15]; 1.31 (inactive) in [16]; 0.315 in [17]; 0.681 (inactive) in [18]; 0.7 (inactive) in test [19]. The same compound yielded a z-score in test [20] of 2.48.

As to `CCCC[C@@H]1C[C@H]1[C@@H](NC(=O)c1ccccc1)c1ccc(C(F)(F)F)cc1`, the composite z-score in test [1] is -0.547; in test [6], 0.056; in [7], -0.143; with Torsin-1A (Homo sapiens) [8], -1.15; with Torsin-1A (Homo sapiens) [9], -0.349; in [10], -1.85. Also, the composite z-score in test [12] stood at 0.361. Also, the z-score is 0.085 (inactive) in [2]; 0.401 (inactive) in [3]; -0.572 (inactive) in test [4]; 0.24 (inactive) in test [5]; -0.903 (inactive) in test [11]; -0.512 (inactive) in test [13]. Also, the z-score in [14] was 0.0991 (inactive); in [15], 0.162 (inactive); in test [16], 0.739 (inactive); in test [17], -0.295; in [18], -0.3 (inactive); in test [19] it was -0.742 (inactive). Further, the z-score in [20] was 0.689.
